Screening results (PubChem)
ADAM17 inh: ADAM17 inhibition, QFRET primary screen; inhibition, % at 6.95 µM; AID 720648; recombinant ADAM17, EDANS/DABCYL FRET peptide cleavage; actives 0.83% (n = 370,000); P78536;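 active = inhibition above the mean of compounds lying between control limits plus 3 SD, set per campaign, cut at about 8.5% in these data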;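 also: 0% = DMSO-only wells as the low control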
PLCg1 inh: blocks human PLC-gamma1 enzyme activity; P19174; purified PLC-gamma1, fluorogenic substrate, fluorescence; inhibition, % at 12.2 µM; actives 0.84% (n = 370,000); in the data active = inhibition above about 9.5%
ADAM10 inh: inhibitors of human ADAM10 | O14672 | recombinant ADAM10, EDANS/DABCYL FRET peptide cleavage, 3 h | inhibition, % at 7 µM | actives 0.62% (n = 370,000);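 active = inhibition above a per-campaign cutoff equal to the mean of compounds falling between control-based bounds plus 3 SD, cut at about 20% in these data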;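 also: 0% = DMSO wells while the 100% control is not disclosed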
proKLK7 act: activates the human kallikrein-7 zymogen; actives 0.9% (n = 370,000); P49862; purified proKLK7, EDANS-DABCYL substrate fluorescence; 100% is mature enzyme control, 0% vehicle; activation, % at 7 µM;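 active = activation above the mean of all tested compounds plus 3 SD, computed per campaign excluding outliers beyond control limits, cut at about 13% in these data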
Target sequence (P49862 whole entry, looked up): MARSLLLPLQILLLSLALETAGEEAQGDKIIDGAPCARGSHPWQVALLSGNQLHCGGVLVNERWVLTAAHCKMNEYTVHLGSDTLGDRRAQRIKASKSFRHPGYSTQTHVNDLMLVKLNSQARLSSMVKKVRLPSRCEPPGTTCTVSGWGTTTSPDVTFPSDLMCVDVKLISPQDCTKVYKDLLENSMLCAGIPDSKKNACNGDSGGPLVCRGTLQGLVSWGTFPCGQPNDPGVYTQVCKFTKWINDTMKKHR
PLC-beta3 inh: blocks human PLC-beta3 enzyme activity; Q01970; Purified PLC-beta3, fluorogenic substrate, fluorescence; inhibition, % at 12.2 µM; actives 0.18% (n = 370,000); AID 720704; in the data active = inhibition above about 11%;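 also: 0% = median of compound wells on plate and 100% = full blocker control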
proKLK7 act conf: confirmation of human kallikrein-7 zymogen activators; shares compounds with proKLK7 act; purified proKLK7, EDANS-DABCYL substrate fluorescence; scaled: vehicle 0, mature enzyme 100; activation, % at 7 µM; actives 68% (n = 3,200); AID 686949;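 active = activation, as change over the incubation, above the mean of all tested compounds plus 3 SD, cut at about 13% in these data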
EDANS interfere: counter-screen for kallikrein-7 activators: EDANS-DABCYL optical interference. AID 686952. activation, % at 7 µM. actives 80% (n = 3,200). shares compounds with proKLK7 act. EDANS-DABCYL substrate fluorescence interference, no enzyme, 4 h; solvent 0%, active enzyme control 100%;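 active = activation above the all-compound mean plus 3 SD, ignoring values outside control-based bounds, cut at about 4.8% in these data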;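 also: value is the 4 h activation minus the activation read at time zero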
EDANS interf: counter-screen for kallikrein-7 activators: EDANS-DABCYL interference, dose response | shares compounds with proKLK7 act | EDANS-DABCYL peptide fluorescence interference, no enzyme | EC50, µM | actives 20% (n = 250) | AID 720493;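 active = compounds that raise the fluorescence signal in this interference counterscreen, with EC50 at or below 10 µM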;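 also: intact quenched peptide substrate alone read at 355 nm excitation and 520 nm emission; signal is fluorescence gain from T0 to T4 after four hours at room temperature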
* hit, by the source's call; i = inactive; . = not tested or not shown. Shown are actives, neighbours in structure and some others; about 2.9% of the full set was active somewhere.

SMILES	ADAM17 inh	PLCg1 inh	ADAM10 inh	proKLK7 act	PLC-beta3 inh	proKLK7 act conf	EDANS interfere	others
COCCCn1c(C(=O)NCCN2CCOCC2)cc2c(=O)n3cccc(C)c3nc21	-468	i	i	15*	i	38*	28*	EDANS interf=>70
Cc1ncc(CO)c(/C=N/NC(=O)c2ccoc2C)c1O	-428	i	i	-65	i	.	.
C[C@]12c3[nH]c4cc(-c5ccco5)ccc4c3CCN1C(=O)[C@@H](CC(=O)NCc1ccco1)C[C@@H]2C(=O)N1CCOCC1	-122	-470	-425	75*	i	81*	75*
COCC(C)OC(=O)c1c(N)n(CC(C)C)c2nc3ccccc3nc12 (stereo not given)	i	i	i	59*	i	-33	-30
COC(=O)c1ccc(Oc2ccc(S(=O)(=O)N3CCCCC3)cc2N)cc1	0	2	10	0	-8	.	.
Nc1nccnc1C(=O)OCC(=O)Nc1ccc2[nH]c(=O)[nH]c2c1	-22	-19	-92	27*	-24	53*	48*
CCN(CC)CCNC(=O)c1cc2c(=O)n(C)c3ccccc3c2s1	-330	-187	i	27*	-234	-10	-18
Cc1ccc2nc3c(cc(C(=O)NCCc4ccccc4)c(=N)n3CCCN3CCOCC3)c(=O)n2c1	-425	-208	i	17*	-298	-2	-2
COc1ccc(C(=O)N(C)[C@H]2C[C@H]3c4[nH]c5ccccc5c4CCN3C(=O)[C@H]2CO)cc1	-230	-279	i	44*	-330	51*	57*
NC(=S)NNC(=O)/C(=C/c1ccc(Br)cc1)NC(=O)c1ccccc1	-1	1	1	0	-4	.	.
Cn1c(=O)c2cc(NC(=S)NC3CC3)ccc2n1Cc1ccc(F)cc1	-157	-175	i	14*	-249	9	14*
Cc1cc(=O)oc2c3c(cc(OCC(=O)N[C@@H](Cc4ccccc4)C(=O)O)c12)OC(C)(C)CC3	i	i	i	32*	i	41*	25*	EDANS interf=>69
O=C(NCCO)c1cccc(-c2cc(Nc3ccc(OC(F)(F)F)cc3)ncn2)c1	-12	-123	-55	-2	-171	.	.
CCCOc1ccc(-c2nc(C#N)c(N3CCC(C(N)=O)CC3)o2)cc1	-130	-15	-427	1	-30	.	.
COc1ccc(-c2cc(C(F)F)n3ncc(C(=O)n4ccnc4C)c3n2)cc1	-148	-457	-414	13*	i	169*	167*
Cc1cc(=O)oc2c3c(cc(OCC(=O)NCC4CCC(C(=O)O)CC4)c12)OC(C)(C)CC3 (stereo not given)	i	i	i	40*	i	76*	77*
C=C1C(O)C[C@@H](C(C)C)N(CC(C)C)S1(=O)=O (stereo not given in full)	0	-3	8	0	3	.	.
CS(=O)(=O)N(CC(=O)Nc1ccc2c(c1)OCCO2)c1ccc2c(c1)OCO2	-1	3	-1	0	5	.	.
O=C(O)c1cc(-c2cccs2)nn1-c1cccc(Cl)c1	-3	-4	-3	0	-12	.	.
CSC1=NSC2=NC(=O)/C(=C\c3coc4ccccc4c3=O)C(=N)N12	-54	-295	-150	-8	-374	.	.
CC(C)(C)c1ccc(NC(=O)CNC2CCCc3ccccc32)cc1 (stereo not given)	3	1	4	0	1	.	.
CCOC(=O)c1cnc2c(C(=O)OC)cccc2c1NCc1ccco1	i	i	i	14*	i	15*	7.3*	EDANS interf=>70
Clc1c(-c2ccccc2)nc2ccccn12	-21	-8	-61	0	-12	.	.
COc1ccc(/C=C/C(=O)Nc2ccc(-n3nncc3-c3ccc(OC)c(OC)c3)cc2)cc1OC	-16	-102	-90	28*	-120	-9	-20
C=C(C)Cn1c2ccc(NC(=O)NCc3ccc(F)cc3)cc2c(=O)n1C	i	-455	i	30*	i	10	15*
SMILES	ADAM17 inh	PLCg1 inh	ADAM10 inh	proKLK7 act	PLC-beta3 inh	proKLK7 act conf	EDANS interfere	others
CCCn1cc(S(=O)(=O)CC(=O)N2CCc3ccccc32)c2ccccc21	2	0	-10	0	-4	.	.
O=C(Oc1ccc2c(=O)c(Oc3ccc4ccccc4c3)coc2c1)c1cccnc1	-61	-272	-232	-2	-299	.	.
COc1cccc(CN2CC(C(=O)NCCc3cn4cccnc4n3)CCC2=O)c1 (stereo not given)	-218	-273	i	19*	-362	19*	14*	EDANS interf=9.7*
O=C(NCc1ccccn1)C1Nc2ccc(OC(F)(F)F)cc2C2C=CCC12 (stereo not given)	-5	-27	-12	-1	-42	.	.
O=C(NCC1COc2ccccc2O1)c1ccc(NC(=O)C(c2ccccc2)c2ccccc2)cc1 (stereo not given)	2	3	10	0	6	.	.
COCCNC(=O)/C(C#N)=C/c1cn(CC(=O)NCc2ccco2)c2ccccc12	-6	-6	-7	75*	-11	8	5.8*
CC(C)C(NS(=O)(=O)c1ccc2c3c(cccc13)C(=O)N2)C(=O)O (stereo not given)	-172	i	i	25*	i	23*	33*
CC(C)(C)C(=O)N1CCc2cc(-c3csc(N)n3)ccc21	-3	-6	1	0	-6	.	.
COc1ccc(CN2CCN(C(=O)CC(C)C)CC2)cc1Br	2	0	-4	0	-9	.	.
Nc1ccc2nc(-c3cc(Cl)c(N)c(Cl)c3)[nH]c2c1	-154	i	i	24*	i	21*	13*	EDANS interf=>70
COc1ccc(-c2[nH]nc3oc(=O)cc(C)c23)cc1	-187	i	i	13*	i	15*	21*
CC(=O)NS(=O)(=O)c1ccc(NC(=O)C(Sc2ccccc2)c2ccccc2)cc1 (stereo not given)	3	-2	4	-1	9	.	.
CC(C)CCNC(=O)c1cc2c(=O)n3ccccc3nc2s1	i	i	i	63*	i	33*	41*
COc1ccc(NC(=O)N(C)[C@H]2C[C@H]3c4[nH]c5ccccc5c4CCN3C(=O)[C@H]2CO)cc1	-234	-268	i	24*	-337	3	3
N=C1/C(=C\c2coc3ccccc3c2=O)C(=O)N=C2SC(c3ccncc3)=NN12	-54	-116	-132	43*	-181	47*	39*	EDANS interf=i
Oc1ccc2c(c1)OCC1(O)Cc3cc(O)c(O)cc3C21 (stereo not given)	-7	-28	-33	16*	-30	58*	57*
COc1cccc(NC(=O)c2cc(-c3ccc(OC)cc3OC)nc3ccccc23)c1	-12	-121	-17	67*	-170	-14	-12
COc1ccccc1C(=O)Nc1ccc(S(=O)(=O)N2CCCCC2c2cccnc2)cc1 (stereo not given)	-2	1	-3	0	-6	.	.
